SMILES strings stand for the structures. Inconclusive results are not listed. Where a call stands in place of a potency, no number is given. Active and inactive are the calls of the source. The call rests on the fitted dose curve; in most records, active means well fitted activation curve with a large enough effect; inconclusive means small, poorly fitted or top-dose-only effect; inactive means no such curve, though single readings can be large or run the other way.
Potency means the concentration at half of the fitted maximal effect.

The nature of the test: qHTS assay for re-activators of p53 using a Luc reporter: Hit Validation with no p53 Expressed. The conditions noted are these: p53-null cells, luciferase reporter counter-screen; series mostly up to 46.1 µM. In a few lines: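 Counter-screen of primary hits in a cell line not transfected with p53, in Opti-MEM with 10% FBS; compounds at several concentrations (10 mM stock, 1:5; top 46.1 µM in well), 24 h at 37 deg C, 5% CO2. Luminescence read after 10 min with Amplite reagent.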
For the compound `O=c1[nH]c2ccc(N/C(=N/S(=O)(=O)c3ccccc3)c3ccccc3)cc2[nH]1`, the Potency entry was “inactive”.

Take `O=C(N/N=C\c1cc(Cl)ccc1O)c1ccc(S(=O)(=O)N2CCCCC2)cc1`: the Potency result is “inactive”.

Regarding `O=C(Nc1nnc(-c2cccs2)o1)c1cccc(Oc2ccccc2)c1`, the Potency entry was “inactive”. For `O=S(=O)(N/N=C/c1ccccc1OCc1ccc(Cl)cc1)c1ccccc1`, the Potency entry is “inactive”. Take `Cc1ccc(/C=C(\C#N)C(=O)NCC2CCCO2)o1` (centres undefined): the Potency result is “inactive”. In the case of `O=C(N/N=C/c1cccs1)c1n[nH]c2c1CCC2` it was “inactive”.

As to `Cc1cccc(-n2c(O)c(C=Nc3ccccc3N)c(=O)[nH]c2=O)c1`, the Potency result is “inactive”. Take `Cc1ccc(CCc2nnc(SCC(=O)Nc3cccc(Cl)c3)n2-c2ccccc2)o1`: the Potency entry is “inactive”. As for `COc1cccc(NC(=O)CSC2=C(C#N)C(c3ccco3)C3=C(CCCC3=O)N2)c1` (centres undefined), the Potency entry is “inactive”. In the case of `CCN(CC)c1ccc2cc(-c3nc4ccccc4n3C)c(=O)oc2c1` it was “inactive”. On to `COc1ccc(CNC(=O)NC2CCCCC2)cc1`, for which the Potency result is “inactive”. Consider `CCOc1ccc(OCCSc2nc3ccccc3n2CC(=O)O)cc1`, for which the Potency result is “inactive”. Consider `COCCn1c(C)cc(C(=O)COc2ccc(N(C)S(=O)(=O)c3ccc(C)cc3)cc2)c1C`, for which the Potency entry is “inactive”.

On to `CN(c1ccc(C(=O)COC(=O)C2CC2)cc1)S(C)(=O)=O`, for which the Potency result is “inactive”. In the case of `CC(=O)c1ccc(NC(=O)CCc2nnc3ccc(NCc4ccco4)nn23)cc1`, the Potency entry is “inactive”. In the case of `COC(=O)c1cn[nH]c1NC(=S)Nc1ccc(C)cc1Cl` it was “inactive”. As for `O=C(Nc1ccc(COc2ccccc2)cc1)c1cccc([N+](=O)[O-])c1`, the entry is “inactive”; as for `CN1C(=O)C2(OCC(CO)([N+](=O)[O-])CO2)c2ccccc21` (centres undefined), “inactive”. As for `NNc1nc(-c2ccccc2)nc2sc3c(c12)CCCC3`, the entry is “inactive”; as for `Cc1ccc2oc(-c3ccc(C)c(NC(=S)NC(=O)c4cccs4)c3)nc2c1`, “inactive”; as for `CN(C)c1ccc(/C=N/N=C/c2ccccc2O)cc1`, “inactive”.

As to `CCc1ccc(OCC(=O)NC(NC(=S)Nc2ccccc2C)C(Cl)(Cl)Cl)cc1` (centres undefined), the Potency entry was “inactive”. In the case of `COc1ccc(C(C)(C)C)cc1NC(=O)Nc1ccc2c(c1)OCO2`, the Potency result was “inactive”. With `CC(=O)c1ccc(N2Cc3ccccc3C2=NC(=O)c2cccs2)cc1`, the Potency was 10.3 µM (active). Regarding `CC(C)(C)Nc1ncnc2c1cnn2-c1ccccc1`, the Potency entry is “inactive”. Consider `CCCCNc1ncnc2c1cnn2-c1ccccc1`, for which the Potency result is “inactive”. Consider `CCN(CC)c1ccc(NC(=O)CN2CCN(CC(=O)Nc3ccccc3F)CC2)cc1`, for which the Potency entry is “inactive”. Consider `O=C1/C(=C/c2ccco2)SC(=S)N1CCC(=O)N1CCCCC1CCO` (centres undefined), for which the Potency entry is “inactive”. As for `Cc1cccc(NC(=S)NC(=O)C2CC2)c1`, the entry is “inactive”; as for `CS(=O)(=O)c1ccc2nc(NC(=O)CCNC(=O)c3ccccc3Cl)sc2c1`, “inactive”. With `COc1ccc(N2CCN(C3CCCN(Cc4cccc(OC)c4)C3)CC2)cc1` (centres undefined), the Potency entry is “inactive”.

Consider `CCc1nnc(NC(=O)C2Cc3ccccc3CN2S(=O)(=O)c2cccs2)s1` (centres undefined), for which the Potency entry was “inactive”. In the case of `COc1ccc(CCC(=O)Nc2ccc(-c3noc(-c4ccc(OC)c(OC)c4)n3)cc2)cc1` it was “inactive”. As to `O=C(CCN1C(=O)NC2(CCCC2)C1=O)Nc1ccc(-c2nc3ccccc3s2)cc1`, the Potency is 2.31 µM (active). As to `CN(CC(=O)Nc1ccc(Cl)c(Cl)c1)C(=O)C1CCCC1`, the Potency result is “inactive”. Take `COc1ccc(N2C(=O)CC(Cc3ccc(Br)cc3)C2=O)cc1` (centres undefined): the Potency result was “inactive”.

For `COc1cc(C(=O)NCCc2cn3ccc(C)cc3n2)cc(OC)c1OC`, the Potency result is “inactive”. Regarding `Cc1ccc(NC(=O)c2ccc(OC(=O)COc3ccc(Cl)c(C)c3)cc2)cc1`, the Potency entry was “inactive”. Turning to `N#Cc1cnc(Oc2ccc(Cl)cc2)nc1N`, the Potency entry was “inactive”.

Source of the values: PubChem BioAssay AID624331 (National Center for Advancing Translational Sciences (NCATS), 2012).
